The whole screen tested about 5,500 compounds, of which about 2,000 (36%) were called active. Another 18% or so got no clear call; they are omitted. Rule as the data show it: active = normalized growth mostly below about 0.91 (no sharp cut-off); inconclusive = no clear call, values can overlap the other calls; inactive = mostly above about 0.92. This is one part of the list.
Experiment: chemical genetic growth profiling, strain panel (AID 1159580);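 also: tested at 20 µM; growth read once vehicle control cultures reached saturation at 30 °C; 1 = growth at the plate median or of vehicle wells; lower values mean less growth of the strain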
Conditions: growth OD

Measured: normalized growth

CCc1ccc(CCOc2ccc(CC3SC(=O)NC3=O)cc2)nc1 (configuration not stated)
inactive: S. cerevisiae deletion strains, locus YJR075W, strain HOC1, active compounds read low 0.997 | S. cerevisiae deletion strains, locus YKL009W, strain mrt4, active compounds read low 1.01 | S. cerevisiae deletion strains, locus YKL068W, active compounds read low 0.991 | S. cerevisiae deletion strains, locus YKL085W, strain MDH1 (second series), active compounds read low 0.991 | S. cerevisiae deletion strains, locus YKL085W, strain MDH1, active compounds read low 0.991 | S. cerevisiae deletion strains, locus YKL160W, strain elf1, active compounds read low 1.02 | S. cerevisiae deletion strains, locus YKL190W, strain CNB1, active compounds read low 1.02 | S. cerevisiae deletion strains, locus YKR001C, strain vps1, active compounds read low 0.977 | S. cerevisiae deletion strains, locus YKR026C, strain gcn3, active compounds read low 1.01 | S. cerevisiae deletion strains, locus YKR091W, strain srl3, active compounds read low 0.999 | S. cerevisiae deletion strains, locus YLL001W, strain dnm1, active compounds read low 1 | S. cerevisiae deletion strains, locus YLL026W, active compounds read low 1.02 | S. cerevisiae deletion strains, locus YLL041C, strain sdh2, active compounds read low 1.01 | S. cerevisiae deletion strains, locus YLR027C, strain aat2, active compounds read low 1.01 | S. cerevisiae deletion strains, locus YLR039C, strain RIC1, active compounds read low 0.914 | S. cerevisiae deletion strains, locus YLR058C, strain SHM2, active compounds read low 1.01 | S. cerevisiae deletion strains, locus YLR102C, strain apc9, active compounds read low 0.988 | S. cerevisiae deletion strains, locus YLR113W, strain HOG1, active compounds read low 1.01 | S. cerevisiae deletion strains, locus YLR221C, strain rsa3, active compounds read low 1.01 | S. cerevisiae deletion strains, locus YLR258W, strain gsy2, active compounds read low 1.02 | S. cerevisiae deletion strains, locus YLR262C, strain YPT6 (second series), active compounds read low 0.99 | S. cerevisiae deletion strains, locus YLR262C, strain YPT6, active compounds read low 0.88 | S. cerevisiae deletion strains, locus YLR268W, strain sec22, active compounds read low 0.993 | S. cerevisiae deletion strains, locus YLR320W, strain mms22, active compounds read low 1.01 | S. cerevisiae deletion strains, locus YLR330W, strain CHS5, active compounds read low 1.01 | S. cerevisiae deletion strains, locus YLR342W, strain FKS1 (second series), active compounds read low 0.985 | S. cerevisiae deletion strains, locus YLR342W, strain FKS1, active compounds read low 1.02 | S. cerevisiae deletion strains, locus YLR357W, strain rsc2, active compounds read low 1.03 | S. cerevisiae deletion strains, locus YLR370C, strain arc18, active compounds read low 1.01 | S. cerevisiae deletion strains, locus YLR371W, strain rom2, active compounds read low 0.989 | S. cerevisiae deletion strains, locus YLR384C, strain iki3, active compounds read low 1.01 | S. cerevisiae deletion strains, locus YLR418C, strain cdc73, active compounds read low 0.969 | S. cerevisiae deletion strains, locus YML016C, strain PPZ1, active compounds read low 0.997 | S. cerevisiae deletion strains, locus YML032C, strain rad52, active compounds read low 0.998 | S. cerevisiae deletion strains, locus YML120C, strain ndi1, active compounds read low 1.02 | S. cerevisiae deletion strains, locus YML124C, strain tub3, active compounds read low 0.992 | S. cerevisiae deletion strains, locus YMR058W, strain fet3, active compounds read low 1.01 | S. cerevisiae deletion strains, locus YMR078C, strain ctf18, active compounds read low 0.985 | S. cerevisiae deletion strains, locus YMR125W, strain sto1, active compounds read low 1.02 | S. cerevisiae deletion strains, locus YMR129W, active compounds read low 1 | S. cerevisiae deletion strains, locus YMR205C, strain PFK2, active compounds read low 0.997 | S. cerevisiae deletion strains, locus YMR223W, strain ubp8, active compounds read low 0.995 | S. cerevisiae deletion strains, locus YMR231W, strain pep5, active compounds read low 0.995 | S. cerevisiae deletion strains, locus YMR263W, strain SAP30, active compounds read low 1.04 | S. cerevisiae deletion strains, locus YMR307W, strain GAS1, active compounds read low 0.938 | S. cerevisiae deletion strains, locus YNL067W, strain RPL9B, active compounds read low 1.06 | S. cerevisiae deletion strains, locus YNL071W, strain lat1, active compounds read low 1.01 | S. cerevisiae deletion strains, locus YNL128W, strain TEP1, active compounds read low 1.04 | S. cerevisiae deletion strains, locus YNL153C, strain GIM3, active compounds read low 1 | S. cerevisiae deletion strains, locus YNL183C, strain NPR1, active compounds read low 0.963 | S. cerevisiae deletion strains, locus YNL209W, strain ssb2, active compounds read low 0.997 | S. cerevisiae deletion strains, locus YNL233W, strain BNI4, active compounds read low 1.01 | S. cerevisiae deletion strains, locus YNL248C, strain rpa49, active compounds read low 1.02 | S. cerevisiae deletion strains, locus YNL250W, strain rad50, active compounds read low 0.995 | S. cerevisiae deletion strains, locus YNL271C, strain bni1, active compounds read low 1 | S. cerevisiae deletion strains, locus YNL298W, strain CLA4, active compounds read low 0.997 | S. cerevisiae deletion strains, locus YNL307C, strain MCK1, active compounds read low 0.994 | S. cerevisiae deletion strains, locus YNL322C, strain KRE1 (second series), active compounds read low 1.02 | S. cerevisiae deletion strains, locus YNL322C, strain KRE1, active compounds read low 0.994 | S. cerevisiae deletion strains, locus YNR049C, strain mso1, active compounds read low 1.01 | S. cerevisiae deletion strains, locus YNR052C, strain pop2, active compounds read low 1.01 | S. cerevisiae deletion strains, locus YOL006C, strain TOP1, active compounds read low 1 | S. cerevisiae deletion strains, locus YOL012C, strain htz1 1.21 | S. cerevisiae deletion strains, locus YOL147C, strain pex11, active compounds read low 0.996 | S. cerevisiae deletion strains, locus YOR001W, strain rrp6, active compounds read low 1.01 | S. cerevisiae deletion strains, locus YOR061W, strain CKA2, active compounds read low 0.999 | S. cerevisiae deletion strains, locus YOR069W, strain VPS5, active compounds read low 1 | S. cerevisiae deletion strains, locus YOR070C, strain gyp1, active compounds read low 1.01 | S. cerevisiae deletion strains, locus YOR080W, strain dia2, active compounds read low 1.01 | S. cerevisiae deletion strains, locus YOR083W, strain WHI5, active compounds read low 1 | S. cerevisiae deletion strains, locus YOR106W, strain vam3, active compounds read low 1.02 | S. cerevisiae deletion strains, locus YOR136W, strain idh2, active compounds read low 1 | S. cerevisiae deletion strains, locus YOR144C, strain elg1, active compounds read low 0.993 | S. cerevisiae deletion strains, locus YOR184W, strain ser1, active compounds read low 0.971 | S. cerevisiae deletion strains, locus YOR231W, strain MKK1, active compounds read low 0.98 | S. cerevisiae deletion strains, locus YOR265W, strain rbl2, active compounds read low 1.01 | S. cerevisiae deletion strains, locus YOR270C, strain vph1, active compounds read low 1.04 | S. cerevisiae deletion strains, locus YOR290C, strain snf2, active compounds read low 1 | S. cerevisiae deletion strains, locus YOR316C, strain cot1, active compounds read low 0.997 | S. cerevisiae deletion strains, locus YPL051W, strain arl3, active compounds read low 1.01 | S. cerevisiae deletion strains, locus YPL055C, strain LGE1, active compounds read low 1.02 | S. cerevisiae deletion strains, locus YPL078C, strain atp4, active compounds read low 1.01 | S. cerevisiae deletion strains, locus YPL106C, strain sse1, active compounds read low 1.02 | S. cerevisiae deletion strains, locus YPL240C, strain hsp82, active compounds read low 1.02 | S. cerevisiae deletion strains, locus YPL241C, strain CIN2, active compounds read low 1 | S. cerevisiae deletion strains, locus YPL256C, strain CLN2, active compounds read low 0.936 | S. cerevisiae deletion strains, locus YPR119W, strain clb2, active compounds read low 0.989 | S. cerevisiae deletion strains, locus YPR141C, strain kar3, active compounds read low 0.994 | S. cerevisiae deletion strains, locus YPR163C, strain tif3, active compounds read low 0.999 | S. cerevisiae deletion strains, locus YPR167C, strain met16, active compounds read low 0.996 | S. cerevisiae deletion strains, strain wtn01, active compounds read low 0.99 | S. cerevisiae strains, strain wild type, active compounds read low 1.01

— PubChem BioAssay AID1159580 (chemical genetic matrix, 2015)
